# In all, about 310,000 compounds went through this assay and about 14,000 (4.5%) showed an effect of 50% or more. Effects have a minus sign here. Shown is part of a subset that was picked to be rich in strong results.
# Biological target: human ether-à-go-go-related gene (hERG) potassium channel (human, UniProt Q12809)
# Test: primary screen, population patch clamp on CHO cells stably expressing hERG; higher = less effect of the substance
# 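Note: peak tail current of the secondary pulse compared with the same well before compound.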
# Chain of human ether-à-go-go-related gene (hERG) potassium channel (Q12809 whole entry, looked up): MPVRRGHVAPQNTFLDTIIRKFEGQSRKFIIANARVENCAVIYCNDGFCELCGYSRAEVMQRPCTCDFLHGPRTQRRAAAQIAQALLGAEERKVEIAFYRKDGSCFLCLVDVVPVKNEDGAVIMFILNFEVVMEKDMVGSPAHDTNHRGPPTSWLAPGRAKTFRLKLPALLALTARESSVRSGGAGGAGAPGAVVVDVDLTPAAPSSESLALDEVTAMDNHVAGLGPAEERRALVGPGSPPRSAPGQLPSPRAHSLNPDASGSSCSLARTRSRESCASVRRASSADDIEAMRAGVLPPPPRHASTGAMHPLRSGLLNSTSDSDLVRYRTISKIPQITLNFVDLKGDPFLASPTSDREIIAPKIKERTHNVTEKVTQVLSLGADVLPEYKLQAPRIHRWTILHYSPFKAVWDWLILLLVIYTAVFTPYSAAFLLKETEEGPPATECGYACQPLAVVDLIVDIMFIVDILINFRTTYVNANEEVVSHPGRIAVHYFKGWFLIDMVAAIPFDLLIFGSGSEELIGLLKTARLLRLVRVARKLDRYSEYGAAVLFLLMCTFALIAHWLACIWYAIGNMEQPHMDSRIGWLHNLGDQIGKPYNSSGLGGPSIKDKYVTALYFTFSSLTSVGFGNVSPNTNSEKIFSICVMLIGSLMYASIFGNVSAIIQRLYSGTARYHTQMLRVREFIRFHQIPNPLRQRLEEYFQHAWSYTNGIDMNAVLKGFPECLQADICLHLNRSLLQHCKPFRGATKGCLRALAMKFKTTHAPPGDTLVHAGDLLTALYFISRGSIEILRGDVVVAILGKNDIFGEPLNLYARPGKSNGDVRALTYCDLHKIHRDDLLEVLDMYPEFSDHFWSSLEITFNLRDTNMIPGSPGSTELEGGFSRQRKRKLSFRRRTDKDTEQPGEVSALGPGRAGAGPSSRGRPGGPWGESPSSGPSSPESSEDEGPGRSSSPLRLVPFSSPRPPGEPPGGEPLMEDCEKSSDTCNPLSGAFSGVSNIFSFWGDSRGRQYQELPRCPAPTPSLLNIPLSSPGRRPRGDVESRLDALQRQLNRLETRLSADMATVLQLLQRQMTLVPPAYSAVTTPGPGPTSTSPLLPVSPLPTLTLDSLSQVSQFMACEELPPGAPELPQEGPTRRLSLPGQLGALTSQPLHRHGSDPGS
row,Compound,"hERG current change (%, negative = inhibition) at 10uM [%]"
1,COc1ccc(CN(C)CC(=O)Nc2ccc(Cl)cc2F)c(OC)c1.O=C(O)C(=O)O,-16.1
2,Cc1occc1-c1nnc(SCC(=O)NCc2cccs2)n1-c1ccc(F)cc1,-60.2
3,O=C(CCSc1ccc(Cl)cc1)N1CCCCCC1,-4.88
4,CCCNNC(=O)C(O)(c1cccc(C)c1)c1cccc(C)c1,-2.43
5,CCCc1cc(=O)[nH]c(SC(C)C(=O)Nc2ccc3c(c2)OCCO3)n1 (centres unmarked),-7.38
6,CCN(CC(=O)NCc1ccc(F)cc1)C(=O)c1cccnc1SC,-62.9
7,CC(Oc1ccccc1)C(=O)Nc1c2c(nn1-c1ccccc1)CS(=O)(=O)C2 (centres unmarked),18.2
8,Fc1cccc(Cl)c1CSc1ccc(-c2ccco2)nn1,1.19
9,CCOC(=O)C1C(=O)NC(c2ccccc2)=NC1c1ccc(OC)cc1 (centres unmarked),-12.2
10,OCCC1CN(C2CCC2)CCN1Cc1ccc(F)c(F)c1 (centres unmarked),5.12
11,CCCSc1nc2cc(OC)c(OC)cc2c(=N)n1CCCN1CCOCC1,-74.6
12,COc1ccc(-c2nc(SC(CC(=O)NCc3ccccc3)c3ccc(OC)c(OC)c3)n[nH]2)cc1 (centres unmarked),-0.421
13,c1ccc(-c2ccccc2OCCN2CCCC2)cc1,-26.6
14,O=C1C(C=NCCCn2ccnc2)=C(O)c2ccccc21,-8.86
15,CC(NC(=O)NC1CCCCC1)C(c1cccs1)N1CCN(C)CC1 (centres unmarked),-8.03
16,Clc1nc(-c2ccccc2)ncc1Oc1ccccc1,14.6
17,O=C(Nc1ccc2c(c1)OCO2)c1c(F)cccc1F,3.95
18,CC1(C)CC(=O)C(C=NCC2CCN(C(=O)Nc3ccc(Cl)c(Cl)c3)CC2)=C(O)C1,-23.8
19,COc1ccc(CN2CCCC(CNC(=O)c3ccc(F)cc3)C2)cc1OC (centres unmarked),-70.6
20,COCCCn1c(=O)c2sccc2n2c(CCCC(=O)N3CCN(c4ccccn4)CC3)nnc12,-2.18
21,O=C(Nc1cccc(F)c1)C1C2C=CC3(CN(CCCN4CCOCC4)C(=O)C13)O2 (centres unmarked),-8.87

row,Compound,"hERG current change (%, negative = inhibition) at 10uM [%]"
1,CCOC(=O)C1(CCOC)CCN(Cc2ccccc2-c2ccco2)CC1,-22.4
2,CC(OC(=O)/C=C/c1ccc2ccccc2n1)C(=O)Nc1ccc(S(N)(=O)=O)cc1 (centres unmarked),19.1
3,CC(=O)c1cccc(CN2CCN(CC(C)C)C(CCO)C2)c1 (centres unmarked),5.29
4,CCCOc1ccc(C(=O)N(Cc2cccs2)C2CCS(=O)(=O)C2)cc1 (centres unmarked),-8.87
5,Cc1cc(C(=O)N2CCCC(N3CCN(c4ccc(F)cc4)CC3)C2)c(C)o1 (centres unmarked),-59.1
6,Cc1ccc(-n2nnnc2SC(C)C(=O)Nc2ccc(Cl)cn2)cc1 (centres unmarked),-22.1
7,COc1ccc(CN(C)CC2CCCN(CCc3ccc(Cl)cc3)C2)cc1OC (centres unmarked),-88.5
8,Cc1nn(Cc2ccccc2)c(C)c1/C=N/NC(=O)c1ccncc1,-46.4
9,CCCCCCCCCCCCCCCC[n+]1cccc(C(=O)N(CC)CC)c1.[Br-],-69.7
10,OC(COc1ccc(F)cc1)CN1CCN(CC(O)COc2ccc(F)cc2)CC1 (centres unmarked),-71.5
11,C=CCN1C(=O)/C(=C2/Sc3ccccc3N2C)SC1=Nc1c(C)n[nH]c1C,-3.99
12,Cc1cccc2sc(N(CCN(C)C)C(=O)c3cc(Cl)sc3Cl)nc12.Cl,-22.7
13,Cc1nn(C)c(C)c1S(=O)(=O)N(CC(=O)NCCCOC(C)C)c1ccc(C(C)C)cc1,-69.6
14,COCCCn1c(SCCc2ccccc2)nc2cc(OC)c(OC)cc2c1=N,-12.7
15,COc1ccc(CN2CCCC(CO)(Cc3ccc(F)cc3F)C2)cc1 (centres unmarked),6.12
16,Cc1cc2occ(CC(=O)N(C)CC(=O)Nc3ccc(F)cc3)c2cc1C,-9.51
17,Cc1ccccc1NC(=O)CSc1nc(N)c(C#N)c(-c2cccs2)c1C#N,6
18,O=C(Nc1ccnn1C1CCN(Cc2ccccc2OC(F)F)CC1)c1cccc(F)c1,-52.4
19,O=C(CNC(=O)c1ccco1)OCc1ccc(C(=O)Oc2ccccc2)cc1,-73.6
20,Cn1c(=O)[nH]c(=O)c2c1nc(N1CCN(Cc3ccccc3)CC1)n2CCSc1ncccn1,-25.7
21,CC1=C(C)CC(C(=O)NNC(=O)c2cccc(Cl)c2)C(C(=O)O)C1 (centres unmarked),12.3

row,Compound,"hERG current change (%, negative = inhibition) at 10uM [%]"
1,CCc1ccc(C(=O)N2CCC(c3nc4ccccc4s3)CC2)cc1,-71.9
2,C[C@H](NC(=O)N1CCn2c1nc1ccccc12)C(=O)NCc1ccc(F)cc1,-29.6
3,O=C(N/N=C/c1cccc(Oc2ccc([N+](=O)[O-])cc2[N+](=O)[O-])c1)c1cncc(Br)c1,-32.1
4,CC(C)C(=O)Nc1cccc(C(=O)Nc2ccc(S(=O)(=O)Nc3nccs3)cc2)c1,8.32
5,O=C(NC1CCN(Cc2ccccc2)CC1)C1CCN(S(=O)(=O)c2cccc([N+](=O)[O-])c2)CC1,-8.03
6,Cn1c(=O)cc(OCC(=O)N2CCN(Cc3ccc4c(c3)OCO4)CC2)c2ccccc21,-33.4
7,COc1ccccc1CNc1ccc2nnc(CCNC(=O)c3ccc(C)cc3)n2n1,-0.303
8,CCC(C)(C)c1ccc(OCC(=O)N(C)C)c(C(C)(C)CC)c1,-4.24
9,O=C(c1ccc(NC(=O)C2(c3ccccc3)CCOCC2)cc1)N1CCOCC1,9.8
10,OCCC1CN(Cc2cc(F)ccc2F)CCN1CCCc1ccccc1 (centres unmarked),-70.3
11,Cl.O=C(CN1CCCC(O)C1)N1c2ccccc2Sc2ccc(C(F)(F)F)cc21 (centres unmarked),-7.16
12,O=C(/C=C/c1ccco1)N1CCN(S(=O)(=O)/C=C/c2ccccc2)CC1,-45
13,Cl.OCCN1CCN(c2nc(NCc3ccco3)c3ccccc3n2)CC1,-75.3
14,CC(=O)C(=Nc1ccccc1Cl)NNc1ccc(Cl)cc1,17.3
15,COc1ccc(CN(C)CCc2ccccn2)c(OC)c1OC.O=C(O)C(=O)O,-38.9
16,COc1ccc(S(=O)(=O)N2CCN(Cc3cccc(OC)c3)CC2)cc1,-28.6
17,CCOC(=O)Cc1cc(=O)c2c(=O)n(-c3ccccc3)[nH]c2[nH]1,9.55
18,CCCCCC(=O)NC(=S)Nc1ccc(NC(=O)c2ccco2)cc1,2.58
19,CCCCC/C(=N/O)c1c(C)[nH]c2ccccc12,4.53
20,Cc1ccc(Cl)cc1N1CCN(S(C)(=O)=O)CC1,-5.31
21,COc1ccc(CCNC(=O)CSc2ccc3nnc(CCNC(=O)c4ccccc4)n3n2)cc1OC,6.1

row,Compound,"hERG current change (%, negative = inhibition) at 10uM [%]"
1,CC(C)(C)C1CCc2c(sc(NC(=O)c3cccs3)c2C(=O)N2CCCCC2)C1 (centres unmarked),7.32
2,Cn1c(=O)n(C)c2cc([N+](=O)[O-])c(N3CCN(C(=O)c4ccc(Cl)cc4)CC3)cc21,-65.9
3,CN1C(=O)c2ccc(C(=O)Nc3ccc(Br)cn3)cc2C1=O,7.17
4,COc1cc(CN(C)CC2CCCN(CCc3cccc(C(F)(F)F)c3)C2)ccc1O (centres unmarked),-62.8
5,O=C(COC(=O)c1cc(S(=O)(=O)NCc2ccccc2)ccc1O)c1cc2ccccc2o1,11.9
6,O=C(NC1CC1)C1CCN(Cc2cnn(-c3ccccc3)c2-n2cccc2)CC1,-23.5
7,Cn1c(=O)c2c(nc(CN3CCN(Cc4ccccc4)CC3)n2CCN2CCOCC2)n(C)c1=O,-17.6
8,COc1ccc(-c2cn(-c3ccc(Br)cc3)c3[n+]2CCS3)cc1.[Br-],-66.7
9,Fc1ccccc1-c1nc(NCc2ccco2)c2ccccc2n1,-2.1
10,S=C(Nc1cccc(Cl)c1)NC1CC2CCCC(C1)N2C1CCCC1 (centres unmarked),19
11,Cc1ccc(-n2c(SCC(=O)N3c4ccccc4Sc4ccccc43)nnc2-c2ccncc2)cc1,-3.06
12,CCO[C@H]1OC(C(=O)O)=C[C@@H](C(C)(C)C)[C@@H]1CCCO,7.12
13,O=C(O)/C=C/C(=O)Nc1ccc(OC(F)(F)F)cc1Br,15.7
14,Cc1ccc(/C=C/C(=O)N2CCCN(C(=O)/C=C/c3ccc(C)cc3)CC2)cc1,-74.8
15,Cc1csc2nc(COC(=O)c3ccc(Cl)c([N+](=O)[O-])c3)cc(=O)n12,-63.1
16,Cc1ccc2nc(N/N=C\c3ccc([N+](=O)[O-])o3)nc(-c3ccccc3)c2c1,-72.6
17,CCn1c(Cc2c(C)[nH]c3ccccc23)nnc1SCC(N)=O,13.4
18,CCCCn1c(=O)n(Cc2cccc(F)c2)c(=O)c2c1ncn2Cc1ccco1,-14.7
19,COc1ccc(NC(=S)N2c3ccccc3CC2C)cc1OC (centres unmarked),-5.96
20,O=C(CN1CCC(C(O)(c2ccccc2)c2ccccc2)CC1)Nc1ccccc1,-42.1

# From publication PMC4336329 (PLoS ONE, 2015)
